# Data as given in PubChem BioAssay (NCI).
# Compounds without any hit were thinned out: in the full panel of roughly 83,000, 20% have a hit.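 A percent growth of 40 corresponds to 60% growth inhibition; 0 means no net growth; -100 means all cells died. Active threshold: below 10.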 Values without a mark were called inactive. Calls of active or inactive are those of the source.
# Tests used:
# Assay in all cases: NCI-60 one-dose screen, 48 h (100 = growth as untreated, 0 = no growth, -100 = all killed)
# Details in all cases: 10 µM
# NCI-H23 lung = system: NCI-H23 lung
# NCI-H226 lung = system: NCI-H226 lung
# NCI-H322M lung = system: NCI-H322M lung
# HOP-62 NSCLC = system: HOP-62 NSCLC
# NCI-H460 lung = system: NCI-H460 lung
# NCI-H522 lung = system: NCI-H522 lung
# A549/ATCC NSCLC = system: A549/ATCC NSCLC
# 786-0 renal = system: 786-0 renal
# COLO 205 colon = system: COLO 205 colon
# DU-145 prostate = system: DU-145 prostate
Structure (SMILES),growth (NCI-H23 lung),growth (NCI-H226 lung),growth (NCI-H322M lung),growth (HOP-62 NSCLC),growth (NCI-H460 lung),growth (NCI-H522 lung),growth (A549/ATCC NSCLC),growth (786-0 renal),growth (COLO 205 colon),growth (DU-145 prostate)
CC(=O)O[C@]1(C)CC[C@H]2[C@H](CNCCc3ccc(Cl)cc3)C(=O)O[C@@H]2C2=C(C)C(=O)C[C@H]21,102%,94.9%,91.9%,94%,106%,-33.4% (active),85.6%,96.6%,97%,89.4%
C#Cc1ccc(-n2c(/C=C/c3ccc(O)c(OC)c3)nc3ncccc3c2=O)cc1,102%,93.9%,98.2%,95.3%,103%,79%,90.3%,105%,109%,111%
COc1cc(Cl)cc(-c2nn(-c3cccc(NC(=O)Nc4cc(C(F)(F)F)cc(C(F)(F)F)c4)c3)cc2-c2ccncc2)c1,-6.14% (active),-5.97% (active),11%,-41.1% (active),0.241% (active),-15.6% (active),5.14% (active),-26.9% (active),-64% (active),13.1%
CN(C)CCCn1c(=O)c2ccccc2c2cnc3[nH]ccc3c21,13.8%,-0.537% (active),9.79% (active),-1.44% (active),-6.21% (active),-38.9% (active),1.69% (active),15.2%,-31.3% (active),-0.745% (active)
Nc1cc2c(cc1Cl)-c1ccc([N+](=O)[O-])cc1/C2=N\O,83.4%,93.3%,50.1%,111%,48.8%,69.8%,59.2%,90.8%,109%,63%
COc1cc(-c2cc(/C=C3\C(=O)Nc4ccc(Cl)cc43)[nH]n2)cc(OC)c1OC,38.3%,58.2%,51.5%,44.6%,38%,20.2%,40.4%,61.6%,11.4%,–
COc1cc(/C=N/NC(=O)c2ccccc2Nc2ccnc(C(F)(F)F)c2)ccc1O,91.8%,238%,130%,110%,108%,102%,66.9%,106%,115%,130%
COc1ccc(-c2cc(-c3cccc(NS(C)(=O)=O)c3)nc(N)c2C#N)cc1,37.7%,62.8%,44.4%,52.3%,4.64% (active),-4.96% (active),33.6%,42.9%,-27% (active),5.82% (active)
Cc1cs/c(=N\NC(=O)c2cc(-c3cc4ccccc4o3)nn2-c2ccccc2)n1-c1ccccc1,85.9%,91.3%,93.5%,97.9%,97.1%,86.4%,88.4%,91.4%,98.3%,–
COc1ccc(Cn2c(C(N)=O)cc3c2-c2nc(N)ncc2CCC3)cc1,106%,98.6%,89.1%,100%,97.7%,103%,93.7%,101%,101%,99.4%
O=C1/C(=C\c2ccccc2)CN(C(=O)c2ccccc2F)C/C1=C\c1ccccc1,33.8%,27.9%,74.6%,17.9%,51.6%,-3.31% (active),53.3%,-40.8% (active),14.6%,7.15% (active)
COc1ccc2c(c1)[n+]([O-])c(C#N)c(NC(=O)c1ccco1)[n+]2[O-],99.9%,97.7%,95.2%,93.7%,107%,98.1%,111%,105%,96.2%,–
COc1cc(-c2cc(C(=O)N3CCN(C(=O)c4ccccc4NCc4cccs4)CC3)nc3cc(-c4ccccc4)nn23)cc(OC)c1OC,85.6%,78.7%,72.1%,87.5%,38.4%,18.6%,50.7%,85.2%,56.1%,81.7%
COc1ccc([N+](=O)[O-])c(C(=O)O)c1,105%,95%,93.4%,100%,106%,73.4%,103%,101%,102%,112%
CSc1nn(-c2ccccc2)c2ncnc(Oc3ccc(C)cc3)c12,91.8%,81.4%,82%,67.5%,91%,75.5%,80%,65.4%,113%,105%
COc1cc(CNc2ccccc2C(=O)N2CCN(C(=O)c3cc(-c4cc(OC)c(OC)c(OC)c4)n4nc(-c5ccccc5)cc4n3)CC2)cc(OC)c1OC,61.7%,76.5%,43.7%,53.9%,11.7%,7.02% (active),37.8%,50.8%,46.8%,67.7%
C#Cc1ccc(-n2c(/C=C/c3cc(OC)cc(OC)c3)nc3ncccc3c2=O)cc1,89%,65.8%,72.5%,48.6%,94.6%,7.88% (active),68.4%,81%,117%,93.2%
COc1ccc2c(c1)N(CCO)C1=C(C(=O)OC1)C2c1ccccc1 (configuration not stated),35.1%,36.3%,41.7%,24%,9.29% (active),-24.9% (active),46.6%,37.9%,8.42% (active),16.4%
O=c1oc2cc(OS(=O)(=O)c3ccccc3)ccc2c2c1CCCCC2,68.4%,59.6%,82.6%,78.2%,28.4%,66.4%,34.7%,68.8%,31.1%,84.8%
CCOC(=O)c1ccc(NC(=O)Nc2ncc(Cl)cc2Cl)cc1,93.9%,95.3%,99.3%,104%,93.3%,-37.6% (active),40.7%,92.9%,130%,111%
Cc1nc2oc3ccccc3c(=O)c2cc1C(=O)NCc1ccccc1,85.9%,105%,76.2%,90.5%,32.2%,86.4%,68.9%,61.5%,39.9%,77%
COc1ccc(-c2nn(-c3cccc(NC(=O)Nc4cccc(C(F)(F)F)c4)c3)cc2-c2ccncc2)cc1Cl,5.45% (active),25.7%,24.4%,25.2%,2.43% (active),-6.94% (active),7.5% (active),24.2%,1.37% (active),22%
COc1ccc(NC2=NC(C)(CO)CS2)cc1 (configuration not stated),97.1%,103%,102%,94.6%,100%,-14.7% (active),42.8%,105%,117%,120%
C(CCCC1=NCCO1)CCCC1=NCCO1,97.2%,95.8%,118%,107%,104%,103%,101%,99.1%,99.5%,108%
COc1cc(Cl)cc(-c2nn(-c3cccc(NC(=O)Nc4ccc(Cl)c(Cl)c4)c3)cc2-c2ccncc2)c1,5.72% (active),7.27% (active),32.3%,15.7%,3.1% (active),-19% (active),11.4%,19.6%,-70.3% (active),12.1%
O=c1c2ccccc2nc(SCCN2CCCCC2)n1CCc1ccccc1,77.5%,101%,97.6%,89%,105%,89.2%,87.9%,86.7%,74.7%,101%
COc1cc2cc3c(nc2cc1OC)CCN3Cc1ccc(NC(=O)Nc2ccc(F)cc2F)cc1,71.5%,79.4%,84.8%,105%,97.6%,63%,69.4%,70.4%,90.9%,91.2%
COc1ccc2c(c1)O/C(=C\c1ccc([N+](=O)[O-])o1)C2=O,-3.07% (active),22.3%,41.5%,-12.4% (active),-20.9% (active),-63% (active),-10.9% (active),-27.3% (active),-79.4% (active),-11.1% (active)
